Results from PubChem BioAssay AID1159580 (chemical genetic matrix, 2015).
Among all 5,500 compounds or so, about 2,000 (36%) were called active. Inconclusive results (about 18%) are left out. Rule as the data show it: active = normalized growth mostly below about 0.91 (no sharp cut-off); inconclusive = no clear call, values can overlap the other calls; inactive = mostly above about 0.92. The list shows a part of the results.

Experiment: chemical genetic growth profiling, strain panel (AID 1159580);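 also: tested at 20 µM; growth read once vehicle control cultures reached saturation at 30 °C; 1 = growth at the plate median or of vehicle wells; lower values mean less growth of the strain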
Settings: S. cerevisiae deletion strains, growth OD

Measured: normalized growth

Cc1nc(-c2ccccn2)[nH]c(=O)c1Cc1c(Cl)cccc1Cl
inactive: locus YAR019C, strain CDC15, hits give low values 0.967 | locus YBL105C, strain PKC1, hits give low values 0.962 | locus YBR135W, strain CKS1, hits give low values 0.956 | locus YBR136W, strain MEC1, hits give low values 0.954 | locus YBR160W, strain CDC28, hits give low values 0.963 | locus YDL017W, strain CDC7, hits give low values 0.961 | locus YDL028C, strain MPS1, hits give low values 0.95 | locus YDL101C, strain DUN1, hits give low values 0.965 | locus YDL108W, strain KIN28, hits give low values 0.954 | locus YDL132W, strain cdc53, hits give low values 0.941 | locus YDL214C, strain PRR2, hits give low values 0.861 | locus YDR052C, strain DBF4, hits give low values 0.96 | locus YDR054C, strain cdc34, hits give low values 0.928 | locus YDR226W, strain ADK1, hits give low values 0.959 | locus YDR477W, strain SNF1, hits give low values 0.871 | locus YER123W, strain YCK3, hits give low values 0.726 | locus YER133W, strain GLC7, hits give low values 0.872 | locus YFL009W, strain cdc4, hits give low values 0.965 | locus YFL029C, strain CAK1, hits give low values 0.957 | locus YFR003C, strain YPI1, hits give low values 0.959 | locus YFR019W, strain FAB1, hits give low values 0.906 | locus YFR028C, strain CDC14, hits give low values 0.972 | locus YGR040W, strain KSS1, hits give low values 0.859 | locus YGR052W, strain FMP48, hits give low values 0.871 | locus YGR092W, strain DBF2, hits give low values 0.762 | locus YHR030C, strain SLT2, hits give low values 0.985 | locus YHR079C, strain IRE1, hits give low values 0.842 | locus YHR082C, strain KSP1, hits give low values 0.893 | locus YHR205W, strain SCH9, hits give low values 0.939 | locus YIL147C, strain SLN1, hits give low values 0.946 | locus YJL095W, strain BCK1, hits give low values 0.892 | locus YJL128C, strain PBS2, hits give low values 0.928 | locus YJL157C, strain FAR1, hits give low values 0.823 | locus YJR016C, strain ILV3, hits give low values 0.952 | locus YJR066W, strain TOR1 (second series), hits give low values 0.769 | locus YJR066W, strain TOR1, hits give low values 0.864 | locus YKL048C, strain ELM1, hits give low values 0.941 | locus YKL067W, strain YNK1, hits give low values 0.881 | locus YKL101W, strain HSL1, hits give low values 0.853 | locus YKL193C, strain SDS22, hits give low values 0.951 | locus YKL203C, strain TOR2, hits give low values 0.899 | locus YLR133W, strain CKI1, hits give low values 0.889 | locus YLR403W, strain SFP1, hits give low values 0.858 | locus YML070W, strain DAK1, hits give low values 0.84 | locus YMR001C, strain CDC5, hits give low values 0.956 | locus YMR205C, strain PFK2 (second series), hits give low values 0.876 | locus YMR277W, strain FCP1, hits give low values 0.952 | locus YNL006W, strain LST8, hits give low values 0.952 | locus YNL020C, strain ARK1, hits give low values 0.845 | locus YNL161W, strain CBK1, hits give low values 0.958 | locus YNL183C, strain NPR1, hits give low values 0.9 | locus YNL207W, strain RIO2, hits give low values 0.951 | locus YNL222W, strain SSU72, hits give low values 0.956 | locus YNL307C, strain MCK1 (second series), hits give low values 0.843 | locus YOL078W, strain AVO1, hits give low values 0.964 | locus YOL136C, strain PFK27, hits give low values 0.866 | locus YOR061W, strain CKA2, hits give low values 0.827 | locus YOR119C, strain RIO1, hits give low values 0.887 | locus YOR231W, strain MKK1, hits give low values 0.86 | locus YOR329C, strain SCD5, hits give low values 0.958 | locus YPL031C, strain PHO85, hits give low values 0.869 | locus YPL153C, strain RAD53, hits give low values 0.805 | locus YPL204W, strain HRR25, hits give low values 0.84 | locus YPL209C, strain IPL1, hits give low values 0.956 | locus YPL256C, strain CLN2, hits give low values 0.94 | locus YPR025C, strain CCL1, hits give low values 0.964 | locus YPR106W, strain ISR1, hits give low values 0.985 | locus YPR111W, strain DBF20, hits give low values 0.973 | strain NNK1, hits give low values 0.96 | strain TSCII, hits give low values 0.949
active: locus YLR113W, strain HOG1, hits give low values 0.837
